Screens deposited in PubChem BioAssay by several laboratories.
Hits are enriched below; roughly 1.4% of the tested compounds scored in any of these assays.
MEX-5 binding – C. elegans MEX-5 TCR-2 RNA binding activity; MEX-5/FITC-TCR2 RNA binding, fluorescence polarization; hits give low values; AID 1832; Q9XUB2; hit rate 0.38% among 300,000; activity score (negative = inhibition of binding), % at 10 µM;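 active = inhibition past about -25% in most replicates, and total fluorescence under double the plate's negative control median, limit read from the data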;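 also: 0% = DMSO and -100% = 5 µM competing unlabeled TCR2 RNA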
E coli Lon inh – inhibits E. coli Lon protease | purified E. coli Lon protease, fluorescence polarization | inhibition, % at 7.94 µM | hit rate 0.42% among 360,000 | AID 602123; in the data active = inhibition above about 13%, passing the limit was not always enough;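 also: 0% = enzyme with probe and DMSO and 100% = no enzyme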
EBV gp42 inh – inhibitors of Epstein-Barr virus glycoprotein 42 | Q1HVG2 | Fluorescence polarization binding assay, mP read-out | inhibition, % (tested at 21.74 µM) | hit rate 0.42% among 220,000; in the data active = inhibition above about 50%
BCLXL inh – inhibitors of human Bcl-xL; hit rate 0.7% among 320,000; Q07817; inhibition, % at 10.9 µM; GST-Bcl-xL / FITC-Bim BH3 peptide fluorescence polarization;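 active = inhibition above the mean of all tested compounds plus 3 SD, cutoff set per campaign, cut at about 30% in these data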;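 also: 0% = DMSO wells and 100% = unlabeled Bim-BH3 peptide competitor; inhibitors lower millipolarization by displacing the labeled peptide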
Target sequence (Q07817 whole entry, looked up): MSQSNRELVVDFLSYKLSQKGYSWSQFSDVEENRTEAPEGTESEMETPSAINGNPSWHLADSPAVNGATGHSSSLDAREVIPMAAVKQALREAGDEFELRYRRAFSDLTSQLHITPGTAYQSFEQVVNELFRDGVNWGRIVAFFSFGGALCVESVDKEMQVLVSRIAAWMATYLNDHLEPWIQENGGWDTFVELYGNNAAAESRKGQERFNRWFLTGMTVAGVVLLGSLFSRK
GLD-1 TGE inh – GLD-1-TGE RNA interaction inhibition (C. elegans); Q17339; purified GLD-1 + fluorescein TGE RNA, fluorescence polarization; inhibition, % at 5.96 µM; hit rate 0.44% among 320,000;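 active = percent inhibition above a per-plate cutoff, the plate mean of test compounds plus 3 SD, cut at about 30% in these data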;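 also: 0% = DMSO wells with GLD-1 and probe and 100% = wells lacking GLD-1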
MCL1-BIM inh – inhibitors of human MCL1 binding to BIM-BH3 peptide. Q07820. GST-MCL1 / FITC-Bim-BH3 fluorescence polarization. inhibition, % at 10.9 µM. hit rate 0.68% among 320,000;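 active = inhibition above the mean inhibition of all tested compounds plus 3 SD, set per campaign, cut at about 40% in these data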;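 also: 0% = DMSO wells and 100% = unlabeled Bim-BH3 peptide control; higher means more loss of mP so more displacement of Bim peptide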
Target sequence (Q07820 whole entry, looked up): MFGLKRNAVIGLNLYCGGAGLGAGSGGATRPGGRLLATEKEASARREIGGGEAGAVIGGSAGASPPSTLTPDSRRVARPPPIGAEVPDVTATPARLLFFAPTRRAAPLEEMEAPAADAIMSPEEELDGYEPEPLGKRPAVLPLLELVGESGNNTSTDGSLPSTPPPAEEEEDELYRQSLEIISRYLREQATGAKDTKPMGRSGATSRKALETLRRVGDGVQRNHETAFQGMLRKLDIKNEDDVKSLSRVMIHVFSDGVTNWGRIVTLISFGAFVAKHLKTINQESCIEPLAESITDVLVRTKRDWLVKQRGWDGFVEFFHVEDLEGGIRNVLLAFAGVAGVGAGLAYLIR
GLD1 RNA confirm – confirmation of C. elegans GLD-1 TGE RNA binding inhibitors; shares compounds with GLD-1 TGE inh; GLD-1/FL-TGE RNA fluorescence polarization, biochemical; inhibition, % at 5.96 µM; hit rate 10% among 550; AID 2459;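 active = average inhibition across triplicates above the hit cutoff set in the primary screen, cut at about 32% in these data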;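 also: 0% = GLD-1 with RNA probe and DMSO and 100% = wells lacking GLD-1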
eLon confirm – E. coli Lon inhibition confirmation; inhibition, % at 7.94 µM; hit rate 31% among 1,400; purified E. coli Lon, fluorescence polarization; shares compounds with E coli Lon inh; in the data active = inhibition above about 16%;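 also: 0% = enzyme with probe and DMSO and 100% = no enzyme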
An asterisk follows results filed as active; . = no result given; + = active, no number.

SMILES	MEX-5 binding	E coli Lon inh	EBV gp42 inh	BCLXL inh	GLD-1 TGE inh	MCL1-BIM inh	GLD1 RNA confirm	eLon confirm
O=C(c1ccccc1C(=O)N1CCN(c2ccccc2)CC1)N1CCN(c2ccccc2)CC1	.	34*	27	46*	38*	46*	11	17*
O=C(NNC(=O)c1ccccc1-n1cccc1)c1cncc(Br)c1	.	38*	.	.	7	.	.	-55
Cc1c(NC(=O)COc2ncnc3ccccc23)c(=O)n(-c2ccccc2)n1C	0	0	-18	5	-3	2	.	.
COc1cc(/C=C(\C#N)c2nc3ccccc3[nH]2)cc(Br)c1OCc1ccc(F)cc1	-6	1	-9	5	97*	-5	-2	.
COc1ccc(NC(=O)C(c2ccc(Cl)cc2)C(C)C)cn1 (centres undefined)	-7	-12	.	36*	36*	26	30	.
Cc1cc(OC(C)C(=O)N2CCN(c3ccc(F)cc3)CC2)c2c(C)cc(=O)oc2c1 (centres undefined)	0	5	.	4	8	-4	.	.
CNc1c(N)n(Cc2ccccc2)c(=O)[nH]c1=O	-32*	33*	50*	37*	42*	43*	30	24*
N#C/C(=N/Nc1ccc(OC(F)(F)F)cc1)C(N)=S	-2	-4	-12	11	11	-1	.	.
C[C@H](O)[C@@H]1C(=O)N2CCc3ccc(-c4ccccc4)cc3[C@@H]2C[C@@H]1N(C)C(=O)c1ccco1	.	-7	.	.	.	.	.	.
C=C(C)CN=CC1(C)CCC(C)=CO1 (centres undefined)	.	-14	.	.	.	.	.	.
CN1CCN(C(c2cccnc2)c2ccc3cccnc3c2O)CC1 (centres undefined)	-6	-8	-10	14	2	8	.	.
Cc1cc(C)nc(SCc2ccc(C(=O)N/N=C3\CCCC(=O)C3)cc2)n1	-1	23*	-5	8	43*	14	-9	-10
COc1cc(O)cc2cc3c(c(O)c12)C(=O)CC(C)(O)O3 (centres undefined)	.	18*	33	38*	34*	43*	49*	24*
CC(=O)NC(=S)Nc1ccc(NC(=S)NC(=O)/C=C/c2ccco2)cc1	0	6	-11	6	1	2	.	.
COc1ccc(CN2CCC(CO)(Cc3ccccc3C(F)(F)F)CC2)c(F)c1	2	20*	-10	1	3	1	.	0
CCN(CC)C(=O)[C@H]1CC(CC(=O)NCCCN(C)C)C(=O)N2CCc3c([nH]c4ccc(OC)cc34)[C@]12C (some centres undefined)	.	+	.	.	.	.	.	-6
COC(=O)c1ccc(NC(=O)CSc2nnc(-c3ccccc3Br)n2-c2ccccc2)cc1	2	9	.	1	46*	-5	-5	.
Cc1cc2cc(CNC(=O)c3ccco3)ccc2n1C	0	14*	-5	38*	34*	41*	3	14
Cn1c(N2CCCCC2)nc2c1c(=O)[nH]c(=O)n2C	-1	2	-4	6	3	-7	.	.
CC1(C)SC2c3ccccc3C(=O)N2[C@@H]1C(=O)NC1CC1 (some centres undefined)	2	-10	.	5	6	2	.	.
Cc1ccc(NC(=O)CSc2nnc(C)n2-c2ccccc2)cc1	2	11	-4	-4	-1	5	.	.
O=C(/C=C/c1ccc(OC(F)F)cc1)Nc1cccc(S(=O)(=O)NC2=NCCCCC2)c1	-1	-2	.	-1	3	-7	.	.
CCOC(=O)NC(=O)C(/C=N/c1sccc1C(=O)OC)=C(\C)O	-3	42*	-6	17	46*	9	3	5
CCCCN(C(=O)c1ccc([N+](=O)[O-])o1)c1c(N)n(CC(C)C)c(=O)[nH]c1=O	-28*	40*	.	34*	37*	39	65*	29*
COc1ccc(C(CNC(=O)c2cc(F)c(F)c(F)c2F)N2CCOCC2)cc1 (centres undefined)	-3	12	-3	-5	-4	-14	.	.
SMILES	MEX-5 binding	E coli Lon inh	EBV gp42 inh	BCLXL inh	GLD-1 TGE inh	MCL1-BIM inh	GLD1 RNA confirm	eLon confirm
CCC1c2ccc(C)n2CCN1C(=O)Nc1ccccc1C(=O)OC (centres undefined)	-5	23*	-7	41*	35*	44*	-1	6
CCCCC1=CC2=C(c3ccco3)C(=O)C(C)(OC(=O)c3ccc(OC)cc3)C(=O)C2=CN1C1CC1 (centres undefined)	-59*	56*	4	41*	32*	40*	12	8
CCN1CCN(Cc2ccc(NC(=O)c3ccc(C)c(NC(=O)c4ccnnc4)c3)cc2C(F)(F)F)CC1	0	-6	-9	-1	39*	-7	2	.
COCCCNC1=C(Cl)C(=O)c2ccccc2C1=O	-3	7	-6	0	3	-2	.	.
CCc1cccc(NC(=O)CCCn2nc(CC)n3c(cc4occc43)c2=O)c1	2	29*	.	30	31*	31	-3	-5
N#Cc1nc(NCC(F)F)nc(Nc2cc(F)cc(F)c2)n1	.	-4	.	-1	1	1	.	.
CC(=O)Nc1ccc(NC(=O)[C@H](C)NC(=O)c2ccco2)cc1	3	53*	.	1	4	-1	.	-8
COc1cccc(C(=O)OCC(=O)NC(C)CCc2ccccc2)c1O (centres undefined)	1	-2	.	7	1	-4	.	.
O=C(NC1CCCC1)c1cccc2c1C(=O)c1ccc(N3CCCCC3)cc1S2(=O)=O	.	-22	.	5	-3	-6	.	.
CCc1ccc[n+](-c2[nH]c(=O)sc2/C=N/N=C(\N)[O-])c1	-3	-1	-15	3	4	0	.	.
CC(=O)Nc1cccc(NC(=O)CSc2nc(=O)n(CCCN3CCOCC3)c3c2CCC3)c1	-2	8	.	-2	-5	0	.	.
COc1ccc(CNCCC(c2ccccc2)C2CCOC(C)(C)C2)cc1 (centres undefined)	1	-2	-11	3	49*	0	2	.
Clc1ccc2nc(-c3ccco3)c(Cc3ccsc3)n2c1	.	-14	.	.	.	.	.	.
CC(C)[C@H](NC(N)=O)C(=O)Nc1cccc(S(=O)(=O)NC2=NCCCCC2)c1	.	-13	.	.	.	.	.	.
COc1ccc(/C=N/c2c(-c3ccco3)nc3ccccn23)cc1OC	-5	32*	18	39*	57*	47*	57*	-3
COc1ccc(N(CC(=O)Nc2ccc(S(=O)(=O)N3CCOCC3)cc2)S(C)(=O)=O)cc1OC	.	16*	.	.	.	.	.	6
